# Assays:
# Test in all cases: thermal shift delta Tm vs DMSO control; higher = stronger stabilization (binding)
# Settings in all cases: 12.5 µM; protein concentration 2 µM
# LOC_OS02G45750-cb003 = test system: LOC_OS02G45750-cb003
# In short: (§1)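 Heating from 25°C to 95°C at 0.05°C/s, fluorescence was recorded for 19.5 μl wells of 2 μM E. coli-expressed, purified rice kinase domain in 100 mM potassium phosphate pH 7.5, 150 mM NaCl, 10% glycerol and 5 × SYPRO Orange with compound in DMSO. Boltzmann fits gave melting temperatures for this differential scanning fluorimetry assay. The shift reported is the mean of three replicates against the DMSO-only protein.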
# LOC_OS02G54510-cb004 = test system: LOC_OS02G54510-cb004
# In short: as §1
# LOC_OS03G04050-cb001 = test system: LOC_OS03G04050-cb001
# In short: as §1
# LOC_OS03G12390-cb001 = test system: LOC_OS03G12390-cb001
# In short: as §1
# LOC_OS03G27990-cb004 = test system: LOC_OS03G27990-cb004
# In short: as §1
# LOC_OS03G50450-cb001 = test system: LOC_OS03G50450-cb001
# In short: as §1
# LOC_OS03G50810-cb003 = test system: LOC_OS03G50810-cb003
# In short: as §1
# LOC_OS04G35114-cb001 = test system: LOC_OS04G35114-cb001
# In short: as §1
# LOC_OS04G38480-cb003 = test system: T1, LOC_OS04G38480-cb003
# T1 sequence (whole entry): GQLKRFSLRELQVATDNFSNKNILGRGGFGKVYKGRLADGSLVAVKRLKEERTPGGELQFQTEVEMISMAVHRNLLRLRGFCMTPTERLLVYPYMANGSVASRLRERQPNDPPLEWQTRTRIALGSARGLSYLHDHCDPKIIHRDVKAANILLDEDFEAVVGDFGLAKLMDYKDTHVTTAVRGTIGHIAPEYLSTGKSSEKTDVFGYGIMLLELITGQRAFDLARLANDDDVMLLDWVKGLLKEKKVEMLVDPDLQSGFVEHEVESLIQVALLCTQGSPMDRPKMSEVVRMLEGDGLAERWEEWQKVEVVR
# In short: as §1
# LOC_OS04G41100-cb001 = test system: T2, LOC_OS04G41100-cb001
# T2 sequence (whole entry): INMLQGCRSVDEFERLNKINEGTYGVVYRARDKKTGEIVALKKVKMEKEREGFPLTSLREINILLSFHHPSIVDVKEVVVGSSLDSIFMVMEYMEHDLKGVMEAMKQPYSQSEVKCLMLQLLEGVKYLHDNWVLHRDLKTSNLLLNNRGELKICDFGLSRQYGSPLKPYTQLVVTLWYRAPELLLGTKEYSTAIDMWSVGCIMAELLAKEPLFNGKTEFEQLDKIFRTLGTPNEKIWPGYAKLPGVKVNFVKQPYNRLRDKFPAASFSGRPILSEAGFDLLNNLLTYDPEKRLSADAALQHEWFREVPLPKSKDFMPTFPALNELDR
# In short: as §1
# LOC_OS04G57630-cb004 = test system: LOC_OS04G57630-cb004
# In short: as §1
# LOC_OS05G07850-cb002 = test system: LOC_OS05G07850-cb002
# In short: as §1
# LOC_OS05G16824-cb004 = test system: LOC_OS05G16824-cb004
# In short: as §1
# LOC_OS05G28520-cb001 = test system: LOC_OS05G28520-cb001
# In short: as §1
# LOC_OS05G30820-cb001 = test system: LOC_OS05G30820-cb001
# In short: as §1
# LOC_OS05G43570-cb004 = test system: LOC_OS05G43570-cb004
# In short: as §1
# LOC_OS06G16330-cb003 = test system: LOC_OS06G16330-cb003
# In short: as §1
# LOC_OS06G22820-cb001 = test system: T3, LOC_OS06G22820-cb001
# T3 sequence (whole entry): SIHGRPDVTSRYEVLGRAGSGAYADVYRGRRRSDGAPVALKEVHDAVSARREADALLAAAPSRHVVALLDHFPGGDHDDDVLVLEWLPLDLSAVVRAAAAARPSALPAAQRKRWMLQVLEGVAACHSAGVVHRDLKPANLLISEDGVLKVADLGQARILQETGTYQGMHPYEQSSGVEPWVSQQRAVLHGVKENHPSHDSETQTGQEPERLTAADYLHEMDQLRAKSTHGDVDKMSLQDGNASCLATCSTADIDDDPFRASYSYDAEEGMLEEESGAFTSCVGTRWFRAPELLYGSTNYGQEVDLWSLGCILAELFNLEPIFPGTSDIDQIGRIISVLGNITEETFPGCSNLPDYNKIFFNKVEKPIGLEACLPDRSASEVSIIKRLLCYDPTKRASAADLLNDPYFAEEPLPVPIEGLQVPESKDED
# In short: as §1
# LOC_OS07G06570-cb004 = test system: LOC_OS07G06570-cb004
# In short: as §1
# LOC_OS07G07230-cb001 = test system: LOC_OS07G07230-cb001
# In short: as §1
# 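Further: purified Escherichia coli-expressed rice kinase domain construct.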
# Chain of LOC_OS06G16330-cb003 (as listed by the source): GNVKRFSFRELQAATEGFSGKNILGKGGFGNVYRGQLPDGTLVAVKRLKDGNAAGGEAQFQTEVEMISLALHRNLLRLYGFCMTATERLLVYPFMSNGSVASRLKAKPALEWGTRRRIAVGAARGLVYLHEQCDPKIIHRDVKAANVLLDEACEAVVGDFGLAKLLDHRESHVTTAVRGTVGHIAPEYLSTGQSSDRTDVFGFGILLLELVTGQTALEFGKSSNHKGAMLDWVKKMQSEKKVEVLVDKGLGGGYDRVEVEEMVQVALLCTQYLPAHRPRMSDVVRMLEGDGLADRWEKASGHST
smiles,measurement,setting,value
C#Cc1cccc(Nc2ncnc3cc4c(cc23)OCCOCCOCCO4)c1 [Icotinib],thermal shift delta Tm,LOC_OS02G45750-cb003,3.3 °C
same,thermal shift delta Tm,LOC_OS02G54510-cb004,0.13 °C
same,thermal shift delta Tm,LOC_OS03G04050-cb001,0.58 °C
same,thermal shift delta Tm,LOC_OS03G12390-cb001,1.26 °C
same,thermal shift delta Tm,LOC_OS03G27990-cb004,0.45 °C
same,thermal shift delta Tm,LOC_OS03G50450-cb001,0.72 °C
same,thermal shift delta Tm,LOC_OS03G50810-cb003,1.31 °C
same,thermal shift delta Tm,LOC_OS04G35114-cb001,4.38 °C
same,thermal shift delta Tm,LOC_OS04G38480-cb003,3.08 °C
same,thermal shift delta Tm,LOC_OS04G41100-cb001,0.38 °C
same,thermal shift delta Tm,LOC_OS04G57630-cb004,1.01 °C
same,thermal shift delta Tm,LOC_OS05G07850-cb002,8.46 °C
same,thermal shift delta Tm,LOC_OS05G16824-cb004,-0.7 °C
same,thermal shift delta Tm,LOC_OS05G28520-cb001,0.87 °C
same,thermal shift delta Tm,LOC_OS05G30820-cb001,0.31 °C
same,thermal shift delta Tm,LOC_OS05G43570-cb004,0.43 °C
same,thermal shift delta Tm,LOC_OS06G16330-cb003,3.06 °C
same,thermal shift delta Tm,LOC_OS06G22820-cb001,0.81 °C
same,thermal shift delta Tm,LOC_OS07G06570-cb004,1 °C
same,thermal shift delta Tm,LOC_OS07G07230-cb001,0.07 °C
CC(C)c1ccc2oc3nc(N)c(C(=O)O)cc3c(=O)c2c1 [Amlexanox],thermal shift delta Tm,LOC_OS02G45750-cb003,4.41 °C
same,thermal shift delta Tm,LOC_OS02G54510-cb004,0.56 °C
same,thermal shift delta Tm,LOC_OS03G04050-cb001,0.67 °C
same,thermal shift delta Tm,LOC_OS03G12390-cb001,0.45 °C
same,thermal shift delta Tm,LOC_OS03G27990-cb004,1.73 °C
same,thermal shift delta Tm,LOC_OS03G50450-cb001,1.46 °C
same,thermal shift delta Tm,LOC_OS03G50810-cb003,0.21 °C
same,thermal shift delta Tm,LOC_OS04G35114-cb001,2.71 °C
same,thermal shift delta Tm,LOC_OS04G38480-cb003,1.28 °C
same,thermal shift delta Tm,LOC_OS04G41100-cb001,0.49 °C
same,thermal shift delta Tm,LOC_OS04G57630-cb004,0.42 °C
same,thermal shift delta Tm,LOC_OS05G07850-cb002,2.22 °C
same,thermal shift delta Tm,LOC_OS05G16824-cb004,2.16 °C
same,thermal shift delta Tm,LOC_OS05G28520-cb001,0.29 °C
same,thermal shift delta Tm,LOC_OS05G30820-cb001,2.58 °C
same,thermal shift delta Tm,LOC_OS05G43570-cb004,0.12 °C
same,thermal shift delta Tm,LOC_OS06G16330-cb003,2.5 °C
same,thermal shift delta Tm,LOC_OS06G22820-cb001,0.56 °C
same,thermal shift delta Tm,LOC_OS07G06570-cb004,0.44 °C
same,thermal shift delta Tm,LOC_OS07G07230-cb001,0.63 °C
CN1CCN(c2nc(C3=C(c4c[nH]c5ccccc45)C(=O)NC3=O)c3ccccc3n2)CC1 [Sotrastaurin],thermal shift delta Tm,LOC_OS02G45750-cb003,1.74 °C
same,thermal shift delta Tm,LOC_OS02G54510-cb004,0.21 °C
same,thermal shift delta Tm,LOC_OS03G04050-cb001,0.22 °C
same,thermal shift delta Tm,LOC_OS03G12390-cb001,0.18 °C
same,thermal shift delta Tm,LOC_OS03G27990-cb004,0.49 °C
same,thermal shift delta Tm,LOC_OS03G50450-cb001,0.36 °C
same,thermal shift delta Tm,LOC_OS03G50810-cb003,1.38 °C
same,thermal shift delta Tm,LOC_OS04G35114-cb001,1.49 °C
same,thermal shift delta Tm,LOC_OS04G38480-cb003,0.76 °C
same,thermal shift delta Tm,LOC_OS04G41100-cb001,0.51 °C
same,thermal shift delta Tm,LOC_OS04G57630-cb004,-0.06 °C
same,thermal shift delta Tm,LOC_OS05G07850-cb002,5.2 °C
same,thermal shift delta Tm,LOC_OS05G16824-cb004,1.64 °C
same,thermal shift delta Tm,LOC_OS05G28520-cb001,0.09 °C
same,thermal shift delta Tm,LOC_OS05G30820-cb001,0.74 °C
same,thermal shift delta Tm,LOC_OS05G43570-cb004,1.24 °C
same,thermal shift delta Tm,LOC_OS06G16330-cb003,0.19 °C
same,thermal shift delta Tm,LOC_OS06G22820-cb001,0.49 °C
same,thermal shift delta Tm,LOC_OS07G06570-cb004,0.81 °C
same,thermal shift delta Tm,LOC_OS07G07230-cb001,-0.05 °C

# Source: the supplement of paper PMC9694430
